GLS inh: inhibitors of human glutaminase (GLS); O94925; GLS enzymatic activity, qHTS titration; Potency, µM (highest dose often 45.5 µM), usual class: inhibitors; hit rate 0.21% among 410,000; AID 624170
Target sequence (O94925 whole entry, looked up): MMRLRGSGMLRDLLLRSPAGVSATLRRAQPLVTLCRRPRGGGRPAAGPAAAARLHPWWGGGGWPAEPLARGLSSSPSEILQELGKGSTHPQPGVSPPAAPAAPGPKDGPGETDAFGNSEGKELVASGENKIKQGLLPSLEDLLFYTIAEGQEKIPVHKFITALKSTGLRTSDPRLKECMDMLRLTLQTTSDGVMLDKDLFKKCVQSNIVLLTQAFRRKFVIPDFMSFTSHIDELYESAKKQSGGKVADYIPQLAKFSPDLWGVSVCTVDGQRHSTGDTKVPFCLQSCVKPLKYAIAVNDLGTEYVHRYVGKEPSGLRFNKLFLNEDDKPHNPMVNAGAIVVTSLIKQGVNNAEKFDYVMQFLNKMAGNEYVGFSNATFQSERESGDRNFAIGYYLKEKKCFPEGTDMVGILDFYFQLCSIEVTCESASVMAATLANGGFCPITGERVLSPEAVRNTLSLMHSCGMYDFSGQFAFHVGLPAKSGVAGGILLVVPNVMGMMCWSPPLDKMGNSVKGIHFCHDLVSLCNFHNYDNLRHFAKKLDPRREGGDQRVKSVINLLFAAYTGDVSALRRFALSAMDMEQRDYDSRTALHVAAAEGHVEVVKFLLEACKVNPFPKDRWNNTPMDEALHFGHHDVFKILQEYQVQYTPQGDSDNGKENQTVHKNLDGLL
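hKGA in 45 mM KH2PO4 pH 8.2, 0.02% Tween-20 with pin-transferred compounds; 1 mM L-glutamine (stock) plus glutamate oxidase/HRP/Amplex Red coupling added. Fluorescence read initially and after 30 min at RT.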
JMJD2A Tudor: blocks the human JMJD2A Tudor domain; AlphaScreen JMJD2A-Tudor / H3K4me3 peptide binding; AID 504339; hit rate 4.4% among 390,000; Potency, µM (top dose mostly 114 µM), hits mostly inhibitors; O75164; note: nearly all actives have a fitted effect of over 50% in size
HP1b chromo inh: blocks HP1-beta chromodomain binding to methylated histone tails; P83916; AlphaScreen HP1-beta / biotin-H3K9me3 peptide binding; Potency, µM (doses to about 114 µM), hits mostly inhibitors; hit rate 0.56% among 390,000; AID 540317; note: nearly all actives have a fitted effect of over 70% in size
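HP1-beta protein (50 nM final) preincubated 30 min at room temperature with biotinylated H3(1-18)K9me3 peptide (50 nM) in PBS pH 7.4, 0.01% Tween-20, then compound added for 30 min. AlphaScreen streptavidin donor/nickel chelate acceptor beads (10 ug/mL final), 30 min dark, luminescence read.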
G9a block: blocks human histone lysine methyltransferase G9a | Q96KQ7 | Potency, µM (top dose mostly 102 µM), most hits filed as inhibitors | G9a H3K9 monomethylation, AlphaScreen, 2 h | hit rate 8.8% among 350,000; note: nearly all actives have a fitted effect of over 75% in size
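G9a (20 nM) was preincubated 15 min with compound, then reacted 2 h at room temperature with 500 nM biotin-H3K9 peptide and 20 µM SAM. Monomethyl-H3K9 detected by AlphaScreen using anti-H3K9me1 antibody.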
BAZ2B inh: BAZ2B (human) inhibition. Q9UIF8. AlphaScreen BAZ2B-H3K14Ac peptide displacement. Potency, µM (titrated, usually from 114 µM), most hits filed as inhibitors. hit rate 4.4% among 360,000. AID 504333; note: nearly all actives have a fitted effect of over 60% in size
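AlphaScreen displacement: compounds (up to 110uM) incubated 30 min at room temperature with a preformed 50 nM BAZ2B/50 nM biotinylated H3K14Ac peptide complex in PBS pH 7.4 with Tween-20. Donor and acceptor beads at 10 ug/mL final added, 20 min light-protected before reading.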
Large screens that a line does not name were inactive; ! = not confirmed by another sample. Hits are enriched below; roughly 10% of the tested compounds scored in any of these assays. Calls come from the whole dose curve; as a rule, active = well fitted curve in the direction sought with a large enough effect; inconclusive = small, poorly fitted or top-dose-only effect, or another doubt; inactive = no such curve, though single readings can be large; an effect the other way counts as inactive or inconclusive.

CCC1CO/C(=C(\C(Cl)=C(Cl)Cl)[N+](=O)[O-])N1Cc1ccc(Cl)nc1 (centres undefined)	G9a block inconclusive, BAZ2B inh 79µM
Fc1ccccc1-c1n[nH]c(=S)n1Cc1ccccc1	JMJD2A Tudor 22µM, G9a block 3.5µM
CCCCCn1c(=O)c(C(=O)NCc2ccc(Cl)cc2)c(O)c2ccccc21	none
Brc1ccc2[nH]cc(C=NN3CCCCCC3)c2c1	JMJD2A Tudor 50µM, HP1b chromo inh inconclusive (no result: G9a block, BAZ2B inh)
CCCCCC1(C(C)C)C(=O)NC(=S)NC1=O	none (no result: G9a block, BAZ2B inh)
C/C(=N\NC(=O)c1ccccc1O)c1c(O)n(Cc2ccccc2)c(=O)[nH]c1=O	none (no result: G9a block)
C=C(C)C(=O)Nc1cccc(C2=NOC3(C2)C[C@H](C(N)=O)N(C(=O)/C=C/C)C3)c1 (some centres undefined)	JMJD2A Tudor 8.9µM, HP1b chromo inh 8.9µM, G9a block inconclusive, BAZ2B inh 7.1µM
CCn1cc(C(=O)N2CCC3(CC2)OCCO3)c(=O)c2cc(S(=O)(=O)N3CCCC3)ccc21	none
O=P(/C(=N/O)N1CCCCC1)(N1CCOCC1)N1CCOCC1	G9a block 56µM
CCCCC/C=C\C/C=C\C/C=C\C/C=C\CCCC(=O)NCCc1ccc(O)c(O)c1	G9a block 11µM (no result: GLS inh, JMJD2A Tudor, HP1b chromo inh, BAZ2B inh)
CC(C)c1ccc(NC(=O)N2C[C@H]3C[C@@H](C2)c2cccc(=O)n2C3)cc1	none (no result: G9a block)
[N-]=[N+]=NCc1cn2cccnc2n1	none
Cc1cc(C)c(C(=O)CN2CCOCC2)c(C)c1	JMJD2A Tudor inconclusive, G9a block 3.2µM
O=C(O)c1sccc1Oc1ccc(F)cc1[N+](=O)[O-]	G9a block 35µM, BAZ2B inh inconclusive
Cc1cccc(N2C(=O)/C(=C/c3ccc(CN(CCC#N)S(C)(=O)=O)o3)C(=O)NC2=S)c1	GLS inh inconclusive, JMJD2A Tudor 50µM, HP1b chromo inh inconclusive, G9a block inconclusive, BAZ2B inh 50µM
COc1ccccc1N1CCN(Cc2ccc3c(c2)OCO3)CC1	JMJD2A Tudor 20µM, HP1b chromo inh inconclusive (no result: G9a block, BAZ2B inh)
COc1ccc(C2CC(c3c(O)n(CCc4ccccc4)c(=O)[nH]c3=O)=NN2)cc1OC (centres undefined)	GLS inh inconclusive, G9a block 56µM, BAZ2B inh 22µM
O=C(CSc1ccccn1)Nc1cccc2ccccc12	G9a block inconclusive
CCn1c(O)c(C(c2ccccn2)c2c(O)n(CC)c(=S)[nH]c2=O)c(=O)[nH]c1=S	JMJD2A Tudor 4µM, G9a block inconclusive, BAZ2B inh 32µM
COc1ccccc1N1CCN(Cc2cc(C)c(C)cc2O)CC1	none
COc1ccccc1CN1CCCC(C(=O)c2ccccc2SC)C1 (centres undefined)	none (no result: G9a block)
CN(CCc1ccccc1)C(=O)c1ccc(NC(=O)Cc2cccc([N+](=O)[O-])c2)cc1	JMJD2A Tudor inconclusive (no result: G9a block, BAZ2B inh)
COc1cc(/C=C/c2nc3ccccc3c(=O)n2-c2ccc(O)cc2)ccc1O	JMJD2A Tudor inconclusive, BAZ2B inh inconclusive
COC(=O)C1=C(c2cccc(OC)c2OC)C[C@@H]2CC[C@H]1N2C(=O)NC1CC1	none (no result: G9a block, BAZ2B inh)
O=C1CC(N2CC=C(c3ccccc3)CC2)C(=O)N1c1ccc(F)cc1 (centres undefined)	JMJD2A Tudor inconclusive, G9a block 10µM
COc1cccc(C)c1NC1=NCCO1	none (no result: JMJD2A Tudor, HP1b chromo inh, G9a block, BAZ2B inh)
CCCn1c(C)cc(C=O)c1C	none
COc1ccc(-n2c(/C=C/c3ccc(O)c(O)c3)nc3ccccc3c2=O)cc1	JMJD2A Tudor inconclusive, G9a block 32µM, BAZ2B inh inconclusive
C/C(=N\Nc1ccccc1)c1c(O)[nH]c(=O)[nH]c1=O	none (no result: G9a block)
COc1ccc(C(=O)CN2CCOCC2)cc1F	G9a block 28µM
Cc1cc(=O)oc2cc(OCC(=O)N3CCC(C(=O)O)(c4ccccc4)CC3)ccc12	none (no result: G9a block)
CC(Cl)(Cl)/C(=N/P(=S)(N1CCOCC1)N1CCOCC1)N1CCOCC1	none
Cc1cccc(N2CCN(Cc3ccc4c(c3)OCO4)CC2)c1C	JMJD2A Tudor 28µM, HP1b chromo inh inconclusive, G9a block 7.9µM, BAZ2B inh 50µM
Cc1ccccc1-n1c(/C=C/c2ccc(N(C)C)cc2)nc2ccccc2c1=O	JMJD2A Tudor 22µM, BAZ2B inh 22µM
CN(C)C1C(=O)C(C(N)=O)=C(O)C2(O)C(=O)C3=C(O)c4c(O)cccc4C(C)(O)C3C(O)C12 (centres undefined)	BAZ2B inh 2µM (no result: G9a block)
CCOP(=O)(OCC)/C(=N/OC(=O)c1ccc(Cl)cc1Cl)C(N)=O	G9a block 50µM
O=c1c2ccccc2nc(/C=C/c2ccccc2)n1-c1ccccc1F	none
Cc1ccc(C2C(S(C)(=O)=O)=C(O)C(=O)N2c2ccccc2)cc1 (centres undefined) (tested in a mixture with another compound)	JMJD2A Tudor inconclusive, G9a block 71µM, BAZ2B inh inconclusive
Cc1ccccc1-n1c(-c2ccc([N+](=O)[O-])cc2)nc2ccccc2c1=O	G9a block 71µM
O=C(C(=C1N(Cc2ccc(Cl)nc2)CCN1Cc1ccc(Cl)nc1)[N+](=O)[O-])C(Cl)Cl	G9a block inconclusive
O=C(CN1CCCCC1)c1ccc(F)cc1	G9a block inconclusive
CCOC(=O)c1ccccc1NC(=O)c1c(O)[nH]c(=O)[nH]c1=O	none (no result: G9a block, BAZ2B inh)
COc1ccc(NC2=NC(C)(C)CS2)cc1	G9a block inconclusive
C[C@H](N)CN1CCc2ccc(Br)cc21	G9a block 45µM (no result: BAZ2B inh)
CCCCN1C(=O)/C(=C/c2ccc(N3CCCCCC3)cc2)C(=O)NC1=S	G9a block 18µM, BAZ2B inh inconclusive (no result: GLS inh, JMJD2A Tudor, HP1b chromo inh)
COc1cc(Br)cc(CN2CCN(C)CC2)c1O	G9a block inconclusive, BAZ2B inh inconclusive
O=[N+]([O-])c1cc([As](=O)(O)O)ccc1O	GLS inh inconclusive, JMJD2A Tudor 89µM
O=c1[nH]c(=S)[nH]c(O)c1C(c1ccccn1)c1c(O)[nH]c(=S)[nH]c1=O	JMJD2A Tudor inconclusive, G9a block 5µM, BAZ2B inh 20µM
CCC[C@@](C)(COC(N)=O)COC(=O)NC(C)C	none (no result: GLS inh, JMJD2A Tudor, HP1b chromo inh, BAZ2B inh)
CN1CCN(c2ccc(/C=C3\C(=O)NC(=S)N(c4cccc(Br)c4)C3=O)o2)CC1	GLS inh 11µM, JMJD2A Tudor inconclusive, HP1b chromo inh inconclusive, G9a block inconclusive, BAZ2B inh 40µM
CCCCC/C=C\C/C=C\C/C=C\C/C=C\CCCC(=O)NCCCC(=O)O	none (no result: GLS inh, JMJD2A Tudor, HP1b chromo inh, BAZ2B inh)
CCCCC1C(=O)NC(=S)NC1=O	G9a block 4.5µM (no result: GLS inh, JMJD2A Tudor, HP1b chromo inh)
Cn1c(O)c(C2=NNC(c3ccc(Cl)cc3)C2)c(=O)n(C)c1=O (centres undefined)	BAZ2B inh 45µM (no result: G9a block)
CCC1C2CC3C4N(C)c5ccccc5[C@]45CC(C2C5O)N3C1O (some centres undefined)	none (no result: GLS inh, JMJD2A Tudor, HP1b chromo inh, BAZ2B inh)
Cc1cc(N2CCCCC2)ccc1C=C1C(=O)N(C)C(=S)N(C)C1=O	JMJD2A Tudor inconclusive, HP1b chromo inh inconclusive, G9a block 16µM, BAZ2B inh 35µM
Cc1ccc(C2=NCC(=O)Nc3ccc(Br)cc32)cc1	JMJD2A Tudor inconclusive
